Hits are enriched below; roughly 6.7% of the tested compounds scored in any of these assays.
PINK1 modulator: A Quantitative High throughput Screen to Identify Chemical Modulators of PINK1 Expression; AID 624263, 2012; PINK1 immunofluorescence, high-content cytometry, 24 h; Potency, µM (top dose mostly 76.6 µM), for the others: at the top dose activation (PINK1 increase), usual class: activators; hit rate 0.2% among 410,000; active = well fitted activation curve with a large enough effect; inconclusive = small, poorly fitted or top-dose-only effect; cell line not stated here; also: % of control where 0% means no effect; nearly all actives have a fitted effect of over 65% in size
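A stable cell line was treated with compounds at 5 concentrations for 24 hours, with CCCP as control. PINK1 levels and mitochondrial localization were measured by immunofluorescence with mitochondrial, cell and nuclear markers after fixation, read by laser-scanning cytometry.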
KB-V1 MDR tox: qHTS assay for MDR1-selective chemotherapeutics: Primary screen using the drug-selected MDR subline cells KB-V1 | KB-V1 MDR cells viability, CellTiter-Glo, 72 h | Potency, µM (doses to about 46.1 µM), actives largely listed as cytotoxic | hit rate 3.4% among 400,000; also: % is scaled to controls: 0 for no effect and ±100 for the full control effect; nearly all actives have a fitted effect of over 60% in size
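Cells of the MDR subline KB-V1 are plated, dosed with compound at multiple concentrations, and incubated 72 h at 37 degrees C; CellTiter-Glo is then added and luminescence read after 10 min.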
SW480 rereplic: A quantitative high throughput screen for small molecules that induce DNA re-replication in SW480 colon adenocarcinoma cells. SW480 DNA re-replication, Hoechst DNA content imaging, 48 h. Potency, µM (series often up to 46.1 µM), inactives show at the top dose re-replication activation, hits mostly activators. hit rate 1.8% among 340,000. AID 624297, 2012; also: % of control where 0% means no effect; nearly all actives have a fitted effect of over 55% in size
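Per well, 250 cells were exposed to pinned compound for 48 hr. Nuclear DNA was visualised with Hoechst (40 min, 37 C) and total object intensity recorded by fluorescence scanning.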
MCF10A rereplic: A quantitative high throughput screen for small molecules that induce DNA re-replication in MCF 10a normal breast cells. MCF 10A DNA re-replication, Hoechst nuclear intensity, 48 h. Potency, µM (doses to about 46.1 µM), inactives show at the highest dose activity, positive = re-replication, usual class: activators. hit rate 2.9% among 350,000; also: % of control where 0% means no effect; nearly all actives have a fitted effect of over 50% in size
KB-3-1 tox: qHTS assay for MDR1-selective chemotherapeutics: Primary screen using the parental adenocarcinoma cell KB-3-1. KB-3-1 viability, CellTiter-Glo ATP luminescence, 72 h. Potency, µM (titrated, usually from 46.1 µM), usual class: cytotoxic. hit rate 1.4% among 400,000; also: % is scaled to controls: 0 for no effect and ±100 for the full control effect; nearly all actives have a fitted effect of over 60% in size
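Parental KB-3-1 viability, qHTS format: 72 h compound exposure, 37 °C; CellTiter-Glo; media-only wells and DMSO plates as controls; concentration-effect fits on corrected data.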
* = called active by the depositor; i = inactive; ? = inconclusive; . = no result shown; [ ] = remark or other dose. Unless noted, calls follow the shape of the dose curve; as a rule, active = well fitted curve in the direction sought with a large enough effect; inconclusive = small, poorly fitted or top-dose-only effect, or another doubt; inactive = no such curve, though single readings can be large; an effect the other way counts as inactive or inconclusive. Potency is read from the fitted curve at half-maximal effect.

SMILES	PINK1 modulator	KB-V1 MDR tox	SW480 rereplic	MCF10A rereplic	KB-3-1 tox
COc1ccc(CNCCc2c(C)[nH]c3ccc(OC(F)(F)F)cc23)c(OC)c1	0.8%	7.31µM*	?	20.6µM*	?
CCOC(=O)c1ccc(NC(c2ccc(N(C)C)cc2)P(=O)(OC(C)C)OC(C)C)cc1 (stereo unspecified)	0.1%	i	?	?	i
CN(C)C(=O)Oc1ccc(OC(=O)N(C)C)cc1	-1.5%	i	1.5%[9.22 µM]	?	i
Cc1onc(-c2ccccc2Cl)c1C(=O)OCC(=O)c1ccc2c(c1)OCCO2	-1.0%	?	-8.8%	?	i
COc1ccc(NC(=O)Cn2c3ccccc3c3nc4n(c(=O)c32)CCS4)cc1	5.8%	i	-1.0%	20.6µM*	i
COc1ccc(CN2Cc3cnnn3-c3ccccc3C2c2ccccc2)cc1 (stereo unspecified)	0.1%	?	?	16.4µM*	?
CCOC(=O)NC(O)C(Cl)(Cl)Cl (stereo unspecified)	.	.	2.9%	-1.5%	.
Cc1ccc(NC(=O)CN2C(=O)CN=C(c3ccccc3)c3ccccc32)cc1Cl	-1.0%	.	.	.	.
CCc1ccccc1NC(=O)c1cccn(Cc2ccccc2F)c1=O	-2.7%	i	.	.	i
Cc1nonc1OCCNc1ccc([N+](=O)[O-])c2cccnc12	1.4%	?	0.517µM*	5.3%	i
COc1ccc(OCC(=O)N2CCN(Cc3cccc(OC)c3OC)CC2)cc1	0.4%	.	.	.	.
O=C(Nc1ccc2nc(-c3cccs3)c(-c3cccs3)nc2c1)NC1CC1	3.1%[38.3 µM]	?	?	17.8µM*	i
COc1ccc(C=C(C#N)c2ccc(OC)cc2)cc1	3.6%	?	?	?	18.4µM*
O=c1[nH]c(=O)n(Cc2ccccc2)c(O)c1C=NCCN1CCNCC1	2.9%[38.3 µM]	i	6.51µM*	2.91µM*	i
CCCCCn1c(=O)c(C(=O)Nc2ccccc2)c(O)c2ccccc21	1.4%	i	0.7%	12.4%	i
CC(O)CNc1ccc([N+](=O)[O-])c2cccnc12 (stereo unspecified)	-1.4%	i	0.0%	0.3%	i
COc1ccc(Cn2c(O)c(C=Nc3c(C)n(C)n(-c4ccccc4)c3=O)c(=O)[nH]c2=O)cc1	1.0%	i	?	?	i
O=C1CCN(C(=O)CCCn2c(=O)oc3ccccc32)CC1	-1.3%	i	-12.2%	0.0%	i
COP(=S)(OC)Oc1ccc([N+](=O)[O-])cc1	-1.3%	.	.	.	.
C=CCc1cc(C=C2C(=O)N(C)C(=O)N(C)C2=O)cc(OCC)c1OCc1ccccc1	?	16.4µM*	3.9%	?	?
C=CCNc1nnc(Sc2ncccc2[N+](=O)[O-])s1	7.3%	i	?	?	i
O=[N+]([O-])c1oc2ccc3ccccc3c2c1CCO	-4.7%	5.8µM*	?	5.17µM*	?
CCOC(=O)c1cnc(N2CC2)nc1N	-4.0%	5.8µM*	?	?	?
O=[N+]([O-])c1ccc(Sc2nc3ccccc3o2)c([N+](=O)[O-])c1	-1.0%[38.3 µM]	?	4.11µM*	11.6µM*	i
CCOc1ccc(CN(CCc2ccc3c(c2)OCO3)Cc2cccc(Br)c2)cc1	3.0%	.	.	.	.
SMILES	PINK1 modulator	KB-V1 MDR tox	SW480 rereplic	MCF10A rereplic	KB-3-1 tox
CC1(C)C(=O)[C@@H]2OC2[C@@]2(C)C1CC(O)[C@]1(C)C2CC[C@@]2(C)C(c3ccoc3)OC(=O)C3OC312 (stereo partly specified)	-0.4%	.	.	.	.
CCCNc1nc(-c2cc(C(=O)Nc3ccccc3)on2)cc(C(C)C)n1	0.6%	i	-2.1%	13.7%	?
CN1C2CCC1/C(=C/c1ccccn1)C(=O)/C2=C\c1ccccn1	-2.4%	?	?	?	0.92µM*
O=C(Cc1ccccc1)N1CCN(Cc2ccc([N+](=O)[O-])cc2)CC1	0.0%	i	-2.0%	3.5%	i
Cc1c(N=Nc2c(O)n(Cc3ccccc3)c(=O)[nH]c2=O)c(=O)n(-c2ccccc2)n1C	-1.2%	3.66µM*	?	19.9%	i
CN1Cc2cnnn2-c2ccccc2C1C#N (stereo unspecified)	0.0%	i	?	?	?
CCCCCCn1c(=O)c(C(=O)Nc2cnccn2)c(O)c2ccccc21	6.5%	1.3µM*	-4.6%	?	2.06µM*
COc1ccc(S(=O)(=O)Nc2ccccc2OC)cc1N=Nc1c(O)[nH]c(=S)[nH]c1=O	?	i	9.0%	20.6µM*	i
CCCCCCn1c(=O)c(C(=O)Nc2c(C)n(C)n(-c3ccccc3)c2=O)c(O)c2ccccc21	0.4%	1.64µM*	-7.8%	-9.2%	?
Cc1ccc(-n2c(O)c(/C=C3/C(c4ccccc4)=Nc4ccccc43)c(=O)[nH]c2=O)cc1	7.7%	?	3.66µM*	5.17µM*	3.66µM*
Nc1ccc2ccc3cccc[n+]3c2c1	3.4%	i	2.91µM*	1.2%	?
C=CCn1c(O)c(C=NCCN2CCNCC2)c(=O)[nH]c1=O	-1.2%	i	-5.2%	0.1%	i
O=C(/C=C/c1ccc(F)cc1)NNC(=O)CCN1CCN(Cc2ccccc2)CC1	0.0%	i	?	10.3µM*	?
Cc1ccc(-c2nc3ccccc3c(=O)n2-c2ccc(O)cc2)cc1	0.2%	i	-5.4%	7.7%	i
CCCOP(=O)(OCCC)C(Nc1ccc(C(C)C)cc1)c1ccc([N+](=O)[O-])cc1 (stereo unspecified)	3.6%[38.3 µM]	11.6µM*	20.6µM*	?	?
Cn1cc(C(=O)OCC(=O)NC2CCCCC2)c2ccccc21	4.1%	i	5.8%	?	?
CC(C)c1ccc(Oc2cccc3c2S(=O)(=O)N(C2CCCC2)CC(COCc2ccccc2)O3)cc1 (stereo unspecified)	1.4%	i	-13.2%[9.22 µM]	-52.0%	i
Cc1ccccc1-n1c(O)c(/C=C2/C(c3ccccc3)=Nc3ccccc32)c(=O)[nH]c1=O	1.6%	1.46µM*	.	5.17µM*	2.06µM*
O=C(Nc1nccs1)c1c(O)c2c(n(Cc3ccco3)c1=O)CCCC2	-0.4%	11.6µM*	-14.2%	9.7%	?
ClC1=C(Cl)C(Cl)=C(Cl)C1=C/C=C/c1ccccc1	21.0%	4.11µM*	?	3.66µM*	4.61µM*
CC(C)NC(=O)N1CCCC2(CCN(C(=O)Oc3ccccc3)CC2)C1	-0.4%	.	.	.	.

Compound activity: PubChem BioAssay, National Center for Advancing Translational Sciences (NCATS)
